Bioassay records (PubChem)
The list is not random: actives were taken first. Their share in the collection is about 3.7%.
BoNT A protease = blocks Botulinum neurotoxin A light chain protease | multiplex microsphere protease substrate cleavage, flow cytometry | inhibition, % at 10 µM | 0.17% of 360,000 active | AID 588499; also: plate controls were buffer without enzyme for full effect and enzyme alone for no effect
Autofluor counter = flagged as autofluorescent in microsphere protease counterscreen. compound autofluorescence counterscreen, microsphere flow cytometry; active compounds read high. fluorescence intensity (concentration not given with the values). 3.1% of 360,000 active. AID 624483; in the data active = fluorescence intensity above about 16000; inconclusive = no clear call, values can overlap the other calls
Anthrax LF inh2 = blocks Bacillus anthracis lethal factor protease; P15917; inhibition, % at 10 µM; 0.12% of 360,000 active; multiplex microsphere protease cleavage assay, LF; also: plate controls were buffer without enzyme for full effect and enzyme alone for no effect
BJeLR lethal = kills HRASV12-expressing BJeLR cells. BJeLR (HRASV12) viability, CellTiter-Glo ATP luminescence, 48 h. inhibition, % (test concentration not listed). 0.17% of 300,000 active. AID 1554; in the data active = inhibition above about 50%; inconclusive = no clear call, values can overlap the other calls
BoNT F protease = BoNT F light chain protease inhibition. Multiplex microsphere protease cleavage assay, flow cytometry. inhibition, % at 10 µM. 0.22% of 360,000 active. AID 588497; in the data active = inhibition above about 35%, passing the limit was not always enough; inconclusive = no clear call, values can overlap the other calls; also: plate controls were buffer without enzyme for full effect and enzyme alone for no effect
BH1578 lux ind = induces V. cholerae light production without autoinducers | V. cholerae BH1578 lux reporter, luminescence, 6 h | activation, % at 18.7 µM | 0.16% of 350,000 active; in the data active = activation mostly above about 9.7%, no sharp cut-off; inconclusive = no clear call, values can overlap the other calls; inactive = mostly below about 3.7%
The depositor's hits bear a star; i = inactive; ? = inconclusive; · = not tested or not shown; ! = not confirmed by another sample. Rule as the data show it, unless noted: active = inhibition above about 30%; inconclusive = no clear call, values can overlap the other calls; inactive = below that.

SMILES	BoNT A protease	Autofluor counter	Anthrax LF inh2	BJeLR lethal	BoNT F protease	BH1578 lux ind
CCOC(=O)N1CCN(S(=O)(=O)c2ccc(OCC(=O)OC)c(C)c2)CC1	-7	25177*	-1	5	-11	3
Cc1ccc(CC2C(=O)N(C)C(=O)N(C)C2=O)s1	?	21258*	-1	-11	-4	-1
CCOc1ccccc1C1C(C#N)=C(N)Oc2cc(N)ccc21 (stereo not drawn)	3	21823*	-7	-1	0	0
Cc1ccc(-n2c(SCC(=O)OC(C)C)nnc2-c2ccncc2)cc1	0	2408	1	-1	7	-1
COc1cccc(NC(=O)CN(C)C(=O)c2ccc3ccccc3c2)c1	-2	23982*	0	7	-5	-12
Cn1c(-c2ccc3c(c2)OCO3)cnc1NCc1ccc(Cl)cc1	-2	21164*	-11	5	-4	i
CCOC(=O)CNC(=O)COc1coc(CN2CCN(c3ccccc3)CC2)cc1=O	1	5349	-2	2	-2	-1
COc1ccc(NC(=O)CSc2nc3ccccc3c(=O)n2CCC(=O)N2CCCCC2)cc1	0	21679*	1	9	-1	-3
CCn1c(CSc2nc3ccccc3s2)n[nH]c1=S	-2	20748*	-1	-8	-3	0
Cc1cc(C)n(-c2ccc(Oc3ccccc3)c(S(=O)(=O)O)c2)n1	0	2622	-3	5	-8	-1
COc1cccc(C(O)c2nc(-c3ccc(Cl)cc3)cs2)c1 (stereo not drawn)	0	3602	-2	·	6	0
O=C1Nc2ccccc2OC1CC(=O)N1CCOCC1 (stereo not drawn)	-1	5434	-7	1	-14	-1
Cc1ccccc1-n1c(SCC(=O)N2CCN(c3ccccc3)CC2)nnc1-c1ccncc1	-1	21220*	1	-1	-1	-6
Cc1ccc(C(=O)CCC2CCCCC2=O)cc1 (stereo not drawn)	?	19947*	0	-14	0	-1
Cc1ccc(F)cc1C(=O)N1CCCC(C)(C(=O)NS(=O)(=O)C2CC2)C1 (stereo not drawn)	-1	4212	-1	·	-2	i
COc1ccc(C(C)(O)c2nc(-c3cccc(O)c3)cs2)cc1 (stereo not drawn)	0	2898	-1	·	-3	i
CC1(C(=O)NS(=O)(=O)c2cccc(C#N)c2)CCN1C(=O)C1(c2ccccc2)CC1 (stereo not drawn)	-4	5094	-16	·	-35	i
COC(=O)c1cnn2c3c(c(C)nc12)CCCC3	0	10764	-2	2	5	0
COCCn1c(SCC(=O)OC(C)C)nnc1-c1ccccc1	-3	24184*	-7	1	-3	i
Cc1ccc(S(=O)(=O)N[C@@H](CC(C)C)C(=O)NCc2ccco2)cc1	?	23101*	0	0	-1	-1
C/C=C/C(=O)OCC(=O)Nc1c(Cl)cccc1Cl	-2	16870*	-1	3	-3	-5
C=CCn1c(SCC(=O)C(C)(C)C)nnc1-c1cccs1	0	23404*	0	11	0	-2
Cc1ccc(C(C)C)c(OCCCN2C(=O)NC(C)(C)C2=O)c1	5	14440	-1	-4	7	i
c1cncc(-c2nnc3sc(-c4ccco4)nn23)c1	-1	10312	13	-2	0	0
Cn1c(C(=O)Nc2ccc3c(c2)OCO3)cc2sccc21	1	11702	-4	-4	-20	-8
SMILES	BoNT A protease	Autofluor counter	Anthrax LF inh2	BJeLR lethal	BoNT F protease	BH1578 lux ind
COC(=O)c1ccc(OCC(=O)c2ccccc2OC)cc1	?	20757*	-7	4	5	i
NC(=S)Nc1cc2ccccc2c2ccccc12	?	19680*	-3	-3	-1	i
COc1ccc(S(=O)(=O)NC2CCCC2)c(OC)c1	2	4167	3	4	14	1
CCCn1c(SCc2nc(-c3cccs3)no2)nnc1-c1ccncc1	-3	21415*	0	15	-5	i
COc1ccc(-c2nnc(SC(C)C(=O)Nc3nccs3)n2-c2ccccc2)cc1OC (stereo not drawn)	1	10597	-3	-5	-9	-1
O=S(=O)(NCc1cccs1)c1cccc2cccnc12	-2	17165*	0	-3	-3	0
Cc1cc2cc(C)c3nnc(SCC(=O)Nc4ccc(S(=O)(=O)N5CCCCC5C)cc4)n3c2cc1C (stereo not drawn)	0	2154	-2	-3	0	0
C/C(Cl)=C/CSc1nnc2n(N)c(=O)c3ccccc3n12	0	23180*	-3	-3	-2	33*
CSc1ccc(CNC(=O)C2(C)CCCN(C(C)=O)C2)cc1 (stereo not drawn)	-7	4609	-35	·	-62	i
Cc1c(C(=O)NCc2ccc3c(c2)OCO3)oc2ccccc12	4	20346*	-9	19	3	2
O=C(NCc1cccnc1)c1cc(C2CCCCN2S(=O)(=O)Cc2ccccc2)on1 (stereo not drawn)	0	2962	-3	·	-2	1
C=C1C[C@@H]2C[C@@H]2CN(S(=O)(=O)c2ccc(C)cc2)[C@@H]1COCc1ccccc1	0	5489	6	·	5	·
N#Cc1c(OCC(=O)c2ccccc2)nc2c(c1-c1ccco1)CCc1ccccc1-2	5	18221*	-14	-7	7	i
CCC(Sc1nc2ccccc2c(=O)n1CC1CCCO1)C(=O)NCc1cccnc1 (stereo not drawn)	?	20816*	-3	-4	-4	-2
COc1ccc(-c2nc(N)nc(C(F)(F)F)c2-c2csc(C)n2)c(O)c1	0	3894	-6	-5	-3	0
COc1ccccc1N1CCN(CC(O)COc2c(OC)cccc2OC)CC1 (stereo not drawn)	1	19582*	-1	7	1	-5
O=C(N1CCOCC1)C12CCC3CC(CC(C3)C1)C2	-1	4865	-7	-5	-1	i
COc1ccccc1N1CCN(/N=C/c2cc(OC)c(O)c(OC)c2)CC1	-1	10923	2	5	4	0
CCc1nnc2n1N=C(c1ccc(OC)cc1)CS2	-3	17512*	-4	1	-10	-2
Cc1cn([C@H]2C[C@H](O)[C@@H](CNCc3ccc(F)c(N4CCOCC4)c3)O2)c(=O)[nH]c1=O	0	3637	-8	·	0	0
CC(=O)c1ccc(OC2(C)CCN(Cc3cc4ccccc4[nH]3)C2)cc1 (stereo not drawn)	0	3504	0	·	6	0
N#Cc1ccc(C2=NC(C(F)(F)F)(C(F)(F)F)c3c(n(Cc4ccco4)c(=O)[nH]c3=O)N2)cc1	-1	23851*	-2	6	-1	-5
Cc1cc(Cl)ccc1OCC(=O)OCC(=O)Nc1ccc(Cl)cn1	0	2962	-8	·	-2	-6
O=C(NCC1CCCCC1)c1ccc2sc([C@H]3C[C@H](O)[C@@H](CO)O3)nc2c1	0	3883	-4	·	-6	0
Cn1c(SCC(=O)N/N=C/C=C\c2ccco2)nc2ccccc21	1	22987*	0	3	2	i
